What follows are compounds tested against Epidermal growth factor receptor (Homo sapiens) (UniProt P00533) (assay: EGFR binders on small-molecule microarrays, primary screen, biochemical, small-molecule microarray, 635 nm fluorescence (AID 1104;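 note: score merges 667 nm emission intensity with spot signal to noise over triplicate slides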)). Settings: EGFR binding, higher = more signal.
Chain of Epidermal growth factor receptor (Homo sapiens) (P00533 whole entry, looked up): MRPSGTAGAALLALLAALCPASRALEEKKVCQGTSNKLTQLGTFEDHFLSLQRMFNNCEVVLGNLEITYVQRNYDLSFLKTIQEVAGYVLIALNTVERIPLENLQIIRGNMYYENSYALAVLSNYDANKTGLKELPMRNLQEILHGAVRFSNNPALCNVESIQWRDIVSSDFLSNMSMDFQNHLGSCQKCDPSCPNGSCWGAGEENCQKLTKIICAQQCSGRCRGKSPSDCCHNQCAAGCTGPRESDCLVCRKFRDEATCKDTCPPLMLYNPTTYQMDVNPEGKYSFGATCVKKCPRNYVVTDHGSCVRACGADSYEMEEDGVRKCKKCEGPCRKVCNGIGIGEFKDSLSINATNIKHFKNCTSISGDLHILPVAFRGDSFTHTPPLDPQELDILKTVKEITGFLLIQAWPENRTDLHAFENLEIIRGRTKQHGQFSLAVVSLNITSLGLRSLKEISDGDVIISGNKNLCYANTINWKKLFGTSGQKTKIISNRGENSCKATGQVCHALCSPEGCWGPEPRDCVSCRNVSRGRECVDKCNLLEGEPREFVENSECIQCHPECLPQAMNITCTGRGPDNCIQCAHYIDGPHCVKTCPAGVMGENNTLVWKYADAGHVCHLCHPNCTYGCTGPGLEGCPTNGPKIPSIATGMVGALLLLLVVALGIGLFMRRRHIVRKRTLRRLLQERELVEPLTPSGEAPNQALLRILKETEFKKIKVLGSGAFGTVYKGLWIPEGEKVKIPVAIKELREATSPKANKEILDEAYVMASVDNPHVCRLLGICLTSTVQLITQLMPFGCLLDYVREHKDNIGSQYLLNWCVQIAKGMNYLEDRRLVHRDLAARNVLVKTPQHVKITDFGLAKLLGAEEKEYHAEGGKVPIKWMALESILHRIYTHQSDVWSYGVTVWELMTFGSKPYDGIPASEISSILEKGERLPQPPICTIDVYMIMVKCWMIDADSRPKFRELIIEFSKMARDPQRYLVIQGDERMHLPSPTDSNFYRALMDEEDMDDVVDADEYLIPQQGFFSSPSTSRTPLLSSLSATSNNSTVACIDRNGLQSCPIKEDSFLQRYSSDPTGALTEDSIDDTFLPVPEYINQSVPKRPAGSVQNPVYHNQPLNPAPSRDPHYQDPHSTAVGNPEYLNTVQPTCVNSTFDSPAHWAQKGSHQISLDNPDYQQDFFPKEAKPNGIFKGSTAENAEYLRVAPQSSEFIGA
Compound `NC(=O)NCC#Cc1ccc2c(c1)[C@]1(C(=O)N2)[C@H](C(=O)O)[C@H]2C(=O)O[C@H](c3ccccc3)[C@H](c3ccccc3)N2[C@@H]1c1ccc(OCCO)cc1` has a composite z-score of -0.03.
Compound `[N-]=[N+]=Nc1ccccc1C[C@]1(C(=O)N2CCOCC2)N=C(c2ccc(OCCCO)cc2)O[C@H]1c1ccccc1` has a composite z-score of 0.307.
Work on `COc1ccc(C#Cc2ccc3c(c2)[C@]2(C(=O)N3)[C@H](c3ccc(O)cc3)N3[C@H](c4ccccc4)[C@H](c4ccccc4)OC(=O)[C@H]3[C@@H]2C(=O)O)cc1` yielded a composite z-score of -0.209.
Work on `O=C1O[C@@H](c2ccccc2)[C@@H](c2ccccc2)N2[C@@H](c3ccc(OCCO)cc3)[C@]3(C(=O)Nc4ccccc43)[C@@H](C(=O)O)[C@H]12` yielded a composite z-score of -0.38.
`C=C(/C(=C/C[C@H](OC(C)=O)c1cccc(OCCO)c1)c1cnc2ccccc2c1)C(C)C` was tested, and the composite z-score was 0.705.
`COc1ccc([Si](C)(C)[C@H]2[C@H](CCn3cc([C@H](O)c4ccccc4)nn3)O[C@@]3(C(=O)N(Cc4ccc(N5C(=O)c6cccc7cccc5c67)cc4)c4ccccc43)[C@@H]2C)cc1` showed a composite z-score of -0.775.
Work on `CCC(CC)C(O)C1C=CC2C(=O)N(c3ccccc3)C(=O)C2N1Nc1ccc(C(C)C)cc1` (stereo unspecified) yielded a composite z-score of 0.0407.
For `COC1OC[C@]2(C)[C@H]3C4=C(CN2C(=O)OC(C)(C)C)[C@H](C)C(CO)C(CO)C4CC[C@@H]13` (stereo partly specified), the composite z-score was 0.0188.
`COC(=O)[C@@]1(Cc2ccccc2N=[N+]=[N-])N=C(c2ccc(OCCCO)cc2)O[C@H]1c1ccccc1N=[N+]=[N-]` was tested, and the composite z-score was -0.098.
For `CC1CC/C=C\[C@H]2OC34C=CCN(C(C)C)C(=O)[C@H]3N(CCCCCCO)C(=O)[C@@H]4C2C(=O)O1` (stereo partly specified), the composite z-score was -0.755.
In the case of `COC(=O)[C@@]1(Cc2ccc(OC)cc2)[C@H]2c3cc(C(=O)N4CCCC4)n(Cc4cccc5ccccc45)c3C[C@H]2CN1C(=O)c1ccccc1`, the composite z-score is reported as -0.282.
Compound `COc1ccc([Si](C)(C)[C@H]2[C@H](CC(=O)N(CCO)Cc3ccccc3)O[C@@]3(C(=O)N(Cc4cccc(N5CCOC5=O)c4)c4ccccc43)[C@@H]2C)cc1` has a composite z-score of 0.232.
Work on `Cc1cc(C)c(C(O)C2C=CC3C(=O)N(c4ccccc4)C(=O)C3N2Nc2ccc(C(C)C)cc2)c(C)c1` (stereo unspecified) yielded a composite z-score of -0.0206.
For `C=C(/C(=C/C[C@@H](OC(C)=O)c1cccc(OCCO)c1)c1cc(C(=O)OC)ccc1OC)C(C)C`, the composite z-score was -0.122.
Compound `O=C1O[C@H](c2ccccc2)[C@H](c2ccccc2)N2[C@H]1[C@@H](C(=O)Nc1nc3ccccc3s1)[C@]1(C(=O)Nc3ccc(C#CC4(O)CCCCCC4)cc31)[C@H]2c1ccccc1OCCO` has a composite z-score of 0.49.
For `CN1C(=O)C2C=CC(C(O)C#Cc3ccccc3)N(Nc3ccccc3)C2C1=O` (stereo unspecified), the composite z-score was 0.56.
In the case of `C=CC[C@@]1(C(=O)N2CCOCC2)N=C(c2ccc(OCCCO)cc2)O[C@@H]1c1ccccc1CN=[N+]=[N-]`, the composite z-score is reported as 0.749.
`COc1cc(OC)c(C(O)C2C=CC3C(=O)N(C)C(=O)C3N2NC(=O)OC(C)(C)C)cc1Br` (stereo unspecified) showed a composite z-score of 0.26.
With `CC(C)(C)OC(=O)CC[C@]1(C(=O)NCc2ccccc2)N=C(c2ccc(OCCCO)cc2)O[C@H]1c1ccccc1CN=[N+]=[N-]` the composite z-score was 0.227.
`CCCCCCc1nc(C2CC2)cc2c1[Si](C(C)C)(C(C)C)O[C@H]2c1ccccc1` gave a composite z-score of 0.341.
For `COc1ccc(NC(=O)O[C@H]2[C@H](OC(=O)Nc3ccccc3)[C@H](OC(=O)Nc3ccccc3)[C@@H](OC)O[C@@H]2CO)cc1`, the composite z-score was -0.171.
Work on `COc1ccc([Si](C)(C)[C@@H]2[C@@H](CCO)O[C@]3(C(=O)N(Cc4ccc(N5CCCCC5=O)cc4)c4ccccc43)[C@H]2C)cc1` yielded a composite z-score of 0.336.
Compound `COC(=O)c1cn(C[C@@H](Cc2ccccc2)NC(=O)N[C@H](CO)CCc2oc(C(C)=O)c(C(=O)OC)c2C(=O)OC)nn1` has a composite z-score of 0.452.
Work on `C=C(CCCC)/C(=C/C[C@@H](OC(=O)c1ccncc1)c1ccccc1OCCO)c1cnc2ccccc2c1` yielded a composite z-score of 1.02.
Compound `O=C1NC(=O)C2C1C=CC(C(O)c1ccco1)N2Nc1ccccn1` (stereo unspecified) has a composite z-score of 0.217.
Compound `C=CCC(OC(C)=O)[C@@H]1[C@@H](N(Cc2cc3ccccc3o2)C(=O)c2ccc(C)cc2)c2cc(OCCCO)ccc2N1C(=O)Cc1ccc(OC)cc1` (stereo partly specified) has a composite z-score of -0.147.
In the case of `C=CCC(OC(C)=O)[C@@H]1[C@@H](N(Cc2ccc(-c3cccc(C(F)(F)F)c3)o2)C(=O)c2ccc(-c3ccccc3)cc2)c2cc(OCCCO)ccc2N1C(=O)c1ccc2ccccc2n1` (stereo partly specified), the composite z-score is reported as -0.049.
`CN1C(=O)C2C=CC(C(O)c3cccc(O)c3)N(Nc3ccccc3)C2C1=O` (stereo unspecified) showed a composite z-score of -0.288.
With `CN1C(=O)C2C=CC(C(O)COCc3ccccc3)N(N(c3ccccc3)c3ccccc3)C2C1=O` (stereo unspecified) the composite z-score was 0.238.
`COCCCNC(=O)[C@]1(CCS(=O)(=O)c2ccccc2)N=C(c2ccc(OCCCO)cc2)O[C@@H]1c1ccccc1N=[N+]=[N-]` gave a composite z-score of 0.151.
For `O=C1C2C=CC(C(O)c3ccccc3)N(Nc3ccccc3F)C2C(=O)N1c1ccccc1` (stereo unspecified), the composite z-score was 0.223.
With `CCOC(=O)c1ccc(NC(=O)O[C@H]2[C@H](OC(=O)Nc3ccc4c(c3)OCO4)[C@@H](OC(=O)Nc3ccc4c(c3)OCO4)[C@@H](OC)O[C@@H]2CO)cc1` the composite z-score was 0.308.
In the case of `COc1ccc([Si](C)(C)[C@@H]2[C@@H](CC(=O)N3Cc4ccccc4C[C@H]3CO)O[C@]3(C(=O)N(C)c4ccccc43)[C@H]2C)cc1`, the composite z-score is reported as 1.05.
`O=C(NCC(F)(F)F)[C@@H]1c2ccccc2C(=O)N(Cc2ccccc2C(F)(F)F)[C@H]1c1ccc(CO)cc1` showed a composite z-score of -0.79.
`OCC1CC(c2ccccc2)=NO1` (stereo unspecified) gave a composite z-score of 0.37.
With `C=CCNC(=O)[C@@H]1[C@H]2C(=O)O[C@H](c3ccccc3)[C@H](c3ccccc3)N2[C@H](c2ccc(O)cc2)[C@@]12C(=O)N(C(=O)OCCOC)c1ccc(C#CC3(O)CCCCCC3)cc12` the composite z-score was -1.5.

Source: PubChem BioAssay
